# Assay results: PubChem BioAssay (NCI)
# The panel holds about 83,000 compounds, 20% with a hit somewhere; the sample as a whole holds those more often.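 48-hour exposure, single concentration, 96-well plates; percent growth endpoint where 0 means no net growth. Active: below 10.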 A number with no mark means an inactive call. Calls of active or inactive are those of the source.
# Assays:
# Experiment in all cases: NCI-60 one-dose screen, 48 h (100 = growth as untreated, 0 = no growth, -100 = all killed)
# Conditions in all cases: 10 µM unless noted
# DU-145 prostate = system: DU-145 prostate
# K-562 leukemia = system: K-562 leukemia
# MALME-3M melanoma = system: MALME-3M melanoma
# MDA-MB-231 breast = system: MDA-MB-231 breast
# RXF 393 renal = system: RXF 393 renal
# SF-268 CNS = system: SF-268 CNS
# SF-295 CNS = system: SF-295 CNS
# SF-539 CNS = system: SF-539 CNS
# UACC-257 melanoma = system: UACC-257 melanoma
# M14 melanoma = system: M14 melanoma
Compound,growth (DU-145 prostate),growth (K-562 leukemia),growth (MALME-3M melanoma),growth (MDA-MB-231 breast),growth (RXF 393 renal),growth (SF-268 CNS),growth (SF-295 CNS),growth (SF-539 CNS),growth (UACC-257 melanoma),growth (M14 melanoma)
NS(=O)(=O)c1ccc(C(=O)N/N=C(\CS(=O)(=O)c2ccccc2)c2cc3cc(Br)ccc3o2)cc1,101%,106%,90.5%,73.7%,74.7%,73.3%,101%,80.6%,94.8%,111%
CCOC(=O)c1c(Cl)c2c(n1Cc1ccc(OC)cc1)-c1oncc1CCC2,118%,92.1%,119%,77.2%,80.5%,95.9%,99%,93.3%,96.1%,108%
CCOC(=O)c1cnn(CC(O)c2ccc(F)cc2)c1NC(=O)Nc1ccccc1F (stereo not given),102%,97.5%,93.3%,91.2%,108%,99%,91.6%,95.1%,107%,93%
O=C1Nc2ccc(Cl)cc2/C1=N/N=C(c1ccccc1)c1ccccc1,103%,93.3%,87.9%,75.6%,109%,97.8%,92.6%,97%,98.5%,102%
O=C(COc1ccc(/C=C2\CSc3ccccc3C2=O)cc1)c1ccc(Cl)cc1,113%,99.2%,98.7%,97%,90.4%,104%,125%,106%,121%,101%
COc1cc(-c2ccc3cc(OC)c(OC)c(OC)c3c2)cc(OC)c1OC,95.9%,24.9%,68.1%,65.4%,71.4%,77.4%,43.8%,79.3%,75.3%,51.4%
Nc1nc(N)c(N=Nc2c(Br)cc(S(N)(=O)=O)cc2Br)c(N)n1,109%,51.1%,111%,105%,107%,100%,94.9%,112%,98.7%,87.8%
CC(=O)N(CC(O)CO)c1c(I)c(C(=O)NCCO)c(I)c(C(=O)NCC(O)CO)c1I (stereo not given),110%,97%,92.4%,90.5%,103%,105%,118%,100%,103%,92.6%
Cn1cc(C(=O)NCCC(=N)N)cc1NC(=O)CN=C(N)N,104%,134%,106%,94.1%,114%,112%,110%,104%,99.9%,94.2%
COC(=O)c1c2c(c(C)[n+]([O-])c1C)C(=O)C=C(NCc1ccc(F)cc1)C2=O,-90.6% (active),1.64% (active),-97.8% (active),-29.3% (active),-22.2% (active),-1.99% (active),-80% (active),-91.2% (active),-87.2% (active),-69.3% (active)
O=C(COc1cccc(/C=C2\COc3ccccc3C2=O)c1)c1ccccc1,101%,17.1%,90%,83.8%,69.5%,88.7%,115%,90.4%,72.9%,60.9%
COc1ccc(/C=C/C(=O)N2CCC(O)CC2)cc1OC1CCCC1,110%,102%,109%,103%,118%,101%,101%,95.8%,101%,107%
CN1CCc2cccc3c2C1Cc1ccc(O)c(O)c1-3 (stereo not given),96.3%,64.3%,83.1%,65.7%,91.1%,87.6%,97.8%,84.2%,103%,76.1%
O=C1C2CC3C(CC2C(=O)[N]1[Sn]([c]1ccccc1)([c]1ccccc1)[c]1ccccc1)C1(Cl)C(Cl)=C(Cl)C3(Cl)C1(Cl)Cl (stereo not given),-94.5% (active),-30.8% (active),-91.8% (active),-94.7% (active),-76.1% (active),-88.7% (active),-86.8% (active),-99.9% (active),-99.3% (active),-94% (active)
O=C(NC1CC1)c1cc2n(n1)CC(c1ccccc1)N2 (stereo not given),107%,103%,104%,91.3%,95.6%,95.2%,91.8%,96.3%,98.3%,101%
COc1ccc(OC)c(/C=C2\Oc3cc(O)ccc3C2=O)c1,77.5%,93.2%,76%,103%,80.5%,87.3%,98.6%,95.4%,103%,73.2%
COc1cc(CNCCN2C(=O)c3ccc4c5c(ccc(c35)C2=O)C(=O)N(CCNCc2cc(OC)c(OC)c(OC)c2)C4=O)cc(OC)c1OC,-56.8% (active),-4.93% (active),-50.5% (active),-83.9% (active),-94.9% (active),-46.8% (active),-68% (active),-84% (active),-70.9% (active),-96.9% (active)
CC1(C)N=C(N)N=C(N)N1c1cccc(OCCOc2cccc([N+](=O)[O-])c2)c1,45.1%,17.9%,48.2%,65%,73.2%,22.9%,68.1%,26.1%,48.3%,64.1%
O=c1oc2ccccc2cc1-c1csc(N=Nc2c(O)[nH]c3ccc(Cl)cc23)n1,108%,98.7%,105%,102%,129%,98.4%,98.6%,94.5%,80.1%,111%
CCN(CC)c1ccc2c(c1)OS(=O)(=O)N=C2,108%,101%,98.1%,134%,119%,97.7%,99.4%,99.9%,103%,98.6%
COc1cc(CNCCCN2C(=O)c3ccc4c5c(ccc(c35)C2=O)C(=O)N(CCCNCc2cc(OC)c(OC)c(OC)c2)C4=O)cc(OC)c1OC,-95.6% (active),7.69% (active),-87.1% (active),-17.5% (active),-95.3% (active),-31.8% (active),-50.3% (active),-86.9% (active),-93% (active),-89.8% (active)
O=c1[nH]c(=O)n(Cc2ccc(F)cc2)cc1F,110% [50 µM],86.7% [50 µM],101% [50 µM],101% [50 µM],111% [50 µM],99.1% [50 µM],101% [50 µM],100% [50 µM],83.9% [50 µM],109% [50 µM]
COc1cc(C2=NN(c3ccc(S(N)(=O)=O)cc3)C(c3ccc(Cl)cc3)C2)cc(OC)c1OC (stereo not given),65.9%,18.7%,85.7%,43.7%,34.8%,48.2%,25%,69.1%,57.5%,45.7%
Cc1nn(-c2ccccc2)c2nc3nc4c(c(N)c3c(-c3ccc(Cl)cc3)c12)CCC4,90.1%,27.7%,109%,88.1%,79.9%,102%,92.1%,90%,91.4%,98.6%
CCCCCCCC/C=C\CCCCCCCCOc1cccc(CC(=O)NCC[N+](C)(C)C)c1,94.4%,85.5%,90.1%,87.3%,13.8%,71.5%,87.1%,92.2%,103%,75.3%
Cc1cccc2c(=O)c3c(sc12)c(NCCCN)nc1ccccc13,-19.8% (active),-34.6% (active),13.9%,-32.4% (active),31.5%,46.2%,68%,38.4%,81.9%,-19.7% (active)
Nc1cc(Br)c(-c2nnc(CCC(=O)c3nc4ccccc4[nH]3)o2)c(Br)c1,103%,27%,58.7%,76.7%,92.6%,88.2%,66.3%,93.9%,90.7%,79.8%
